# In PubChem BioAssay (Tox21):
# Values without a mark were called inactive. Entries that show only a call come without a potency. Activity calls are given as the source filed them. Unless noted, the call rests on the fitted dose curve; in most records, active means well fitted curve in the direction sought with a large enough effect in the repeat runs; inconclusive means weak or mixed curves; inactive means flat fitted curve, though single readings scatter.
# Legend:
# [1] = qHTS assay to test for compound auto fluorescence at 535 nm (green) in HEK293 cells (AID 720680)
# [2] = qHTS assay to test for compound auto fluorescence at 460 nm (blue) in HEK293 cell free culture (AID 720681)
# Method in brief: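 Blue fluorescence (Ex 405/Em 460 nm, triamterene-equivalent) was read immediately after pin transfer of compound or DMSO into medium (DMEM, 10% FBS) without cells.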
# [3] = qHTS assay to test for compound auto fluorescence at 535 nm (green) in HEK293 cell free culture (AID 720682)
# Method in brief: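 DMEM + 10% FBS, cell-free; cpd or DMSO pinned in; Ex485/Em535 read; output as fluorescein-equivalent signal.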
# [4] = qHTS assay to test for compound auto fluorescence at 590 nm (red) in HEK293 cell free culture (AID 720683)
# Method in brief: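 Red-channel autofluorescence of compounds in culture medium (DMEM, 10% FBS), no cells, measured at 540/590 nm. Rose Bengal sodium is the reference fluorophore for equivalence.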
# [5] = qHTS assay to test for compound auto fluorescence at 590 nm (red) in HepG2 cell free culture (AID 720684)
# Method in brief: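 Steps: dispense MEM/10% FBS medium, no cells; pin compound or DMSO vehicle; read red channel, Ex/Em 540/590 nm. Output given as Rose Bengal sodium equivalents.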
# [6] = qHTS assay to test for compound auto fluorescence at 460 nm (blue) in HepG2 cell free culture (AID 720685)
# Method in brief: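 Compound (23 nL) or DMSO pinned into cell-free MEM with 10% FBS; blue fluorescence read at 405/460 nm excitation/emission, expressed as auto-fluorescence equivalency to triamterene.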
# [7] = qHTS assay to test for compound auto fluorescence at 535 nm (green) in HepG2 cell free culture (AID 720686)
# [8] = target: Glucocorticoid receptor (Homo sapiens) (UniProt P04150); assay: qHTS assay to identify small molecule agonists of the glucocorticoid receptor (GR) signaling pathway (AID 720691; active means well fitted activation curve with a large enough effect in the signal ratio in the repeat runs, not every such curve was filed as active; inconclusive means weak or mixed curves, or effect the other way; inactive means no such curve, though single readings can be large or run the other way; the % refers to the signal ratio; further: potency means the concentration at half of the fitted maximal effect)
# Chain of Glucocorticoid receptor (Homo sapiens) (P04150 whole entry, looked up): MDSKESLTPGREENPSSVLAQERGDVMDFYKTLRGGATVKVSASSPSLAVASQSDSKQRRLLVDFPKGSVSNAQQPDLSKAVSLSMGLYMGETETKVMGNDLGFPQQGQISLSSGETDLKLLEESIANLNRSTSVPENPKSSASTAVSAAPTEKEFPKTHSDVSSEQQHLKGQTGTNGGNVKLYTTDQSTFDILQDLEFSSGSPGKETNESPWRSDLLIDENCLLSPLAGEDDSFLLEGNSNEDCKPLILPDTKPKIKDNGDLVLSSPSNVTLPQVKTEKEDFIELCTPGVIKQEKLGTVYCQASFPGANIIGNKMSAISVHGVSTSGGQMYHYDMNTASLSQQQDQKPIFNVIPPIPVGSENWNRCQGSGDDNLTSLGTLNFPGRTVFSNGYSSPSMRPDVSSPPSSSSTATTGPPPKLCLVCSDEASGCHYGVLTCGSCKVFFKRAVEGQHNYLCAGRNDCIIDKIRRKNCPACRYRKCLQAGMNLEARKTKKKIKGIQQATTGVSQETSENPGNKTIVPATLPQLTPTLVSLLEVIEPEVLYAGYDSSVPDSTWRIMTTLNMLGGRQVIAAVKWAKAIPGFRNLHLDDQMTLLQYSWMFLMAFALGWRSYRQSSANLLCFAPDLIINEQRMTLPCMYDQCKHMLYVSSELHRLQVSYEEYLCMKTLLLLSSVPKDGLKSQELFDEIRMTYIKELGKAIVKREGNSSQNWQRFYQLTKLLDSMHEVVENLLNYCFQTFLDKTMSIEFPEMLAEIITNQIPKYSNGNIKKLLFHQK
# Method in brief: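 qHTS in GR-bla HeLa cells: 4 h settling at 37 C/5% CO2, 18 h compound incubation at 37 C, 2 h LiveBLAzer B/G FRET substrate at room temperature, fluorescence intensity measured.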
# [9] = target: Glucocorticoid receptor (Homo sapiens) (UniProt P04150); assay: qHTS assay to identify small molecule antagonists of the glucocorticoid receptor (GR) signaling pathway (AID 720692; active means well fitted inhibition curve with a large enough effect in the signal ratio in the repeat runs, not every such curve was filed as active; inconclusive means weak or mixed curves, or effect the other way; inactive means no such curve, though single readings can be large or run the other way; the % refers to the signal ratio)
# Method in brief: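 Inhibition of glucocorticoid signalling is measured in HeLa cells with a GRE-controlled beta-lactamase reporter; cells are co-treated with compound and 5 nM dexamethasone (final) for 18 h before FRET substrate readout.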
# [10] = qHTS assay to test for compound auto fluorescence at 460 nm (blue) in HepG2 cells (AID 720687)
# Method in brief: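 Blue-channel autofluorescence (Ex/Em 405/460 nm, triamterene-equivalent) was measured after 1 hr compound exposure at 37 C, 5% CO2. Cells were HepG2, plated overnight at 37 C in MEM plus 10% FBS.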
SMILES,outcome [1],Potency [2],outcome [3],outcome [4],outcome [5],Potency [6],outcome [7],Potency [8],Potency [9],Potency [10]
CCCCCCCC/C=C\CCCCCCCC(N)=O,inactive,inactive,inactive,inactive,inactive,inactive,inactive,inactive,inactive,
Nc1nc(CC(=O)O)cs1,inactive,inactive,inactive,inactive,inactive,inactive,inactive,inactive,,
CC[C@@H]1C[C@H](N(Cc2cc(C(F)(F)F)cc(C(F)(F)F)c2)C(C)=O)c2cc(C(F)(F)F)ccc2N1C(=O)OC(C)C,inactive,inactive,inactive,inactive,inactive,inactive,inactive,inactive,inactive,
CCc1nn(C2CCCCC2)c2cc(C3(C#N)CCC(C(=O)O)CC3)ccc12 (centres undefined),inactive,inactive,inactive,inactive,inactive,inactive,inactive,inactive,,
CCOC(=O)C1=C(C)NC(C)=C(C(=O)OC)C1c1cccc([N+](=O)[O-])c1 (centres undefined),inactive,inactive,,inactive,inactive,inactive,inactive,,,inactive
O=C(O)c1cccc(N(Cc2cccnc2)c2ccc(OC(F)F)c(OC(F)F)c2)c1,inactive,inactive,,inactive,inactive,inactive,inactive,,,inactive
Cc1ccc(C(N)=O)cc1N,inactive,inactive,inactive,inactive,inactive,inactive,inactive,inactive,inactive,inactive
CN1CCN(C2=Nc3cc(Cl)ccc3Nc3ccccc32)CC1,inactive,inactive,inactive,inactive,inactive,inactive,inactive,inactive,,
O=c1c2ccccc2nnn1CCl,inactive,inactive,inactive,inactive,inactive,inactive,inactive,inactive,inactive,inactive
CCOC(=O)C1=NN(c2ccccc2)C(=O)C1,inactive,inactive,inactive,inactive,inactive,inactive,inactive,inactive,,
N[C@H]1C(O)O[C@H](CO)[C@H](O)[C@@H]1O (some centres undefined),inactive,inactive,,inactive,inactive,inactive,inactive,,,inactive
CC(=O)[C@@]1(O)CC[C@H]2[C@@H]3C[C@H](C)C4=CC(=O)CC[C@]4(C)[C@H]3CC[C@@]21C,inactive,inactive,inactive,inactive,inactive,inactive,inactive,0.0849 µM (active),,
Oc1ccc(O)c2c(O)cccc12,inactive,inactive,inactive,inactive,inactive,inactive,inactive,inactive,,
CCCCCCCCCCCCCCCC(=O)OC/C=C(C)/C=C/C=C(C)/C=C/C1=C(C)CCCC1(C)C,inactive,inactive,inactive,inactive,inactive,inactive,inactive,inactive,,
S=C(S)NCCNC(=S)S,inactive,inactive,inactive,inactive,inactive,inactive,inactive,inactive,inactive,
CCCCOCCOCCOCCOCCO,inactive,inactive,inactive,inactive,inactive,,inactive,,,inactive
O=C=NC1CCC(CC2CCC(N=C=O)CC2)CC1 (centres undefined),inactive,inactive,inactive,inactive,inactive,inactive,inactive,inactive,inactive,
CCOc1cc(OCC)c(C(=O)CCC(=O)O)cc1OCC,inactive,inactive,inactive,inactive,inactive,inactive,inactive,inactive,,
CCOC(=O)CC(C)C,inactive,inactive,inactive,inactive,inactive,inactive,inactive,inactive,inactive,
CNS(=O)(=O)Cc1ccc2[nH]cc(CCN(C)C)c2c1,inactive,inactive,inactive,inactive,inactive,inactive,inactive,inactive,,
CC1=CC(=O)/C(=C(/C)O)C(=O)O1,inactive,inactive,inactive,inactive,inactive,inactive,inactive,inactive,,
Cc1cc(CC(=O)O)c(C)n1-c1ccc(Cl)cc1,inactive,inactive,inactive,inactive,inactive,inactive,inactive,inactive,,
CCCCCCCCCCCCCCCBr,inactive,inactive,inactive,inactive,inactive,inactive,inactive,inactive,,
COC(=O)CSc1cc(N=c2sc(=O)n3n2CCCC3)c(F)cc1Cl,inactive,inactive,inactive,inactive,inactive,inactive,inactive,inactive,inactive,
NC(N)=NN=C(/C=C/c1ccc([N+](=O)[O-])o1)/C=C/c1ccc([N+](=O)[O-])o1,inactive,inactive,inactive,inactive,inactive,inactive,inactive,6.74 µM [inconclusive] (active),,
O=CNc1ccccc1,inactive,inactive,inactive,inactive,inactive,inactive,inactive,inactive,,
